The values below come from PubChem BioAssay (NCI).

The structures appear in SMILES notation. Values joined by “and” are separate entries in the source; they are usually repeats but may differ in a detail not shown here. Equal entries are not always repeated. Compounds without any hit were thinned out: in the full panel of roughly 83,000, 20% have a hit.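 Assay: single dose, 48 h. Readout: percent growth (0 = no net growth; negative = cell death). Active: <10.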 Values without a mark were called inactive. Active and inactive are the calls of the source.

What all share (test): NCI-60 one-dose screen, 48 h (100 = growth as untreated, 0 = no growth, -100 = all killed)
The subject of one experiment is BT-549 breast. Conditions: 10 µM.
The subject of another experiment is MDA-MB-435 melanoma. Conditions: 10 µM.
For the next experiment, the system named is SW-620 colon. Conditions: 10 µM.
Another experiment has as its system MCF7 breast.
For another experiment, the system named is HCT-116 colon. The following applies: 10 µM.
For the next experiment, the system named is HCC-2998 colon. The following applies: 10 µM.
For another experiment, the system named is KM12 colon. Conditions: 10 µM.
For a further experiment, the system named is T-47D breast. Conditions: 10 µM.

On to `O=C1C=CC(=CC=C2C=CN(CCCCCCCCCCCO)C=C2)C=C1`, for which the growth in the experiment on BT-549 breast is -11% (active); in the experiment on MDA-MB-435 melanoma it was 18.9%; with SW-620 colon, 41.9%; in the experiment on MCF7 breast (10 µM) it was 8.64% (active); with HCT-116 colon, 23.3%; in the experiment on HCC-2998 colon, 57.9%. For the same molecule, the growth in the experiment with KM12 colon was 24.2%.
On to `CC(C)C1=C(O)C2=C(C(=O)C1=O)C1(C)CCCC(C)(C)C1CC2O` (stereo not drawn), for which, in the experiment with MCF7 breast (100 µM), the growth is -23.1% (active) and -78.3% (active).
Consider `CN(C)C(=S)SC(=S)N(C)C`, for which the growth with T-47D breast was 67% and 96.3%; with BT-549 breast it was 109% and 115%; with MDA-MB-435 melanoma, 94.6% and 93%; with SW-620 colon, 102% and 96%; with HCT-116 colon, 87% and 67.7%; in the experiment on HCC-2998 colon, 96.7% and 107%. In addition, in the experiment with KM12 colon, the growth is 110% and 97.3%.
On to `COc1ccc(CC(=O)c2ccc(O)cc2O)cc1`, for which the growth with T-47D breast is 182%; with MDA-MB-435 melanoma it was 115%; in the experiment on SW-620 colon, 111%; in the experiment with HCT-116 colon it was 96.6%; in the experiment with HCC-2998 colon, 107%; in the experiment with KM12 colon it was 122%.
For the molecule `O=C(Nc1ccc(C(=O)O)c(O)c1)c1ccccc1`, the growth in the experiment on T-47D breast was 101% and 104%; with BT-549 breast, 104%; with MDA-MB-435 melanoma, 99% and 99.1%; with SW-620 colon, 99% and 113%; with HCT-116 colon, 107% and 101%; in the experiment with HCC-2998 colon, 102% and 106%. Moreover, the growth with KM12 colon is 120%.
